In the library only some 19% were active in any assay of this set; here they are far more common.
Pf growth 48h: inhibits P. falciparum growth in the first generation, 48 h; AID 504832; Potency, µM (series often up to 28.7 µM), for the others: top-dose activity change, negative = inhibition, hits mostly inhibitors; 310,000 compounds, 5.9% hits; P. falciparum luciferase growth in erythrocytes, 48 h; note: potency is the fitted concentration of half-maximal effect; % is set by controls: 0 for no effect and ±100 for the full control effect
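Firefly luciferase activity from engineered P. falciparum reports growth; inhibitors lower the luminescent signal. Cultures contained 2% hematocrit erythrocytes at 0.1% final parasitemia.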
AMA1 RON2 block: inhibitors of Plasmodium falciparum AMA1-RON2 interaction; Potency, µM (top dose mostly 58.2 µM), without a hit: at the highest dose activity change, negative = inhibition, hits mostly inhibitors; 360,000 compounds, 0.2% hits; AlphaScreen AMA1-biotinylated RON2 peptide binding;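 note: potency is the fitted concentration of half-maximal effect; 0% = vehicle wells and -100% = peptide control; nearly all actives have a fitted effect of over 45% in size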
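AMA1 (3D7) with his tag at 25 nM final met compounds first, then biotinylated RON2 peptide at 25 nM; detection used donor plus acceptor beads, 10 µg/mL apiece, read by AlphaScreen after 30 min at room temperature.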
CHX counter: affects cycloheximide protein synthesis inhibition readout, counter-screen. max response, %. cell reporter, cycloheximide protein synthesis inhibition counterscreen. 300,000 compounds, 12% hits; in the data active = max response mostly above about 13%, no sharp cut-off; inactive = mostly below about 14%; note: read at 38.3 µM for the half of the compounds with a filed dose; 0% is about no effect
SARS PLP yeast: blocks SARS-CoV papain-like protease in a yeast assay. S. cerevisiae expressing SARS-CoV PLpro, growth rescue. 330,000 compounds, 0.19% hits. Potency, µM (titrated, usually from 32.9 µM), for the others: at the top dose activity, positive = growth rescue, hits mostly activators; calls by dose curve; note: potency is the fitted concentration of half-maximal effect; 0% is about no effect; nearly all actives have a fitted effect of over 55% in size
Shiga inhibitor: inhibitors of Shiga toxin in Vero cells | Vero cells, Shiga toxin protein synthesis inhibition reporter | inhibition, % at 38.7 µM | 290,000 compounds, 9.2% hits | AID 2315; in the data active = inhibition mostly above about 28%, no sharp cut-off; inactive = mostly below about 43%; note: 0% is about no effect
Pf growth 96h: inhibits malaria parasite growth, 96 h | Potency, µM (titrated, usually from 28.7 µM), without a hit: at the highest dose activity change, negative = inhibition, actives largely listed as inhibitors | AID 504834 | 320,000 compounds, 6.9% hits | P. falciparum luciferase reporter growth, 96 h; note: potency is the fitted concentration of half-maximal effect; % is set by controls: 0 for no effect and ±100 for the full control effect
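Cell-based qHTS: luciferase-tagged P. falciparum in erythrocytes (2% hematocrit, 0.05% parasitemia final) incubated with compounds for 96 hours, 37 C, 5% CO2; luciferase detection reagent then added and luminescence measured.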
* hit, by the source's call; ? = inconclusive; / = not tested or not shown; [ ] = remark or other dose. Unless noted, calls come from the whole dose curve; as a rule, active = well fitted curve in the direction sought with a large enough effect; inconclusive = small, poorly fitted or top-dose-only effect, or another doubt; inactive = no such curve, though single readings can be large; an effect the other way counts as inactive or inconclusive.

SMILES	Pf growth 48h	AMA1 RON2 block	CHX counter	SARS PLP yeast	Shiga inhibitor	Pf growth 96h
COCCn1c(SCC(=O)NC(=O)NC2CCCC2)nc2ccccc2c1=O	?	0%	/	-1%	/	?
COc1ccc(-c2csc3ncnc(N4CCN(S(=O)(=O)c5ccc(C)cc5)CC4)c23)cc1	12µM*	-5%	/	1%	/	?
COc1ccc(C(=O)N2CCCN(C)CC2)cc1S(=O)(=O)N1CCCc2ccccc21	-17%	0%	26*	-3%	51*	?
O=C(NCCC(=O)N1CCC2(CC1)NCCc1[nH]cnc12)c1ccc(F)c(F)c1	6%	1%	-2	-4%	-2	29%
Oc1cc(CNC2CCCCC2)c(O)cc1CNC1CCCCC1	/	-22%	/	/	/	/
C/C(=N/NC(=O)c1cccc(N2CCCC2=O)c1)c1ccc(Br)cc1	?	10%	-2	1%	8	36%
Cc1ncoc1C(=O)N1CCc2c([nH]c3ccccc23)C1C1CCCCC1 (centres undefined)	15µM*	-5%	52*	0%	72*	?
Cc1cccc(C(=O)N/N=C/c2ccc[nH]2)c1	0%	3%	24*	-1%	80*	81%
Cc1oc2c(CN3CCCCC3C)c(O)ccc2c(=O)c1-c1ccc(Br)cc1 (centres undefined)	13µM*	-3%	-2	0%	13	13µM*
O=C(CNc1ccc(Br)cc1)NNC1=NCCC1	-8%	69%	-6	1%	12	32%
O=C(NCCC1=CCCCC1)c1ccc(Cl)c(S(=O)(=O)N2CCCCC2)c1	9.3µM*	25%	30	-6%	50	5.9µM*
O=C(NCc1ccccn1)c1ccc(Cl)c(S(=O)(=O)Nc2ccccc2C(=O)NCc2ccccn2)c1	12µM*	30%	1	-4%	-7	9.3µM*
Cc1ccc(Nc2c(-c3ccc(C)o3)nc3ncccn23)cc1	-10%	-14%	21*	-1%	54*	5%
COc1ccc(N(CC(=O)NCc2ccc(F)cc2)C(=O)c2snc(C(N)=O)c2N)cc1	-6%	20%	8	16µM*	4	-13%
COc1ccc(NC(=O)NNC(=O)COc2ccc3ccccc3c2)cc1	17%	64%	-3	2%	-15	-31%
Cc1ccc(C)c(CC(=O)N2CCCCC2c2cc(C(=O)Nc3cccc(C#N)c3)no2)c1 (centres undefined)	/	4%	/	/	/	/
O=C(Nc1ccc(S(=O)(=O)N2CCCCC2)cc1)C1CC(=O)N(c2ccccc2)C1 (centres undefined)	-23%	26%	-4	3%	-9	?
Cc1cc(C)c[n+](C2=C([O-])c3ccccc3C(=O)/C2=N\S(=O)(=O)c2cccs2)c1	1.9µM*	-4%	-1	2%	-1	?
O=C(Nc1csc([N+](=O)[O-])c1)Nc1ccccc1Cl	?	0%	36*	-9%	54*	?
c1csc(C(c2nnnn2C2CCCCC2)N2CCCC3(CCCCC3)C2)c1 (centres undefined)	2.6µM*	-2%	-1	23%	9	?
CCOc1ccc(NS(=O)(=O)c2cc(Cl)ccc2OC)cc1	?	-1%	6	/	5	28%
Cc1cc(C(F)(F)F)nc(SCC(=O)Nc2c(C)n(C)n(-c3ccccc3)c2=O)n1	16%	-1%	-3	-7%	-17	-21%
CCOc1ccc(/C=N/NC(=O)c2csc(C)c2C)c(OCC)c1	3%	0%	18	21%	47	1%
Cc1ccc(NC(=O)CN2C(=O)NC(C)(C3CC3)C2=O)cc1S(=O)(=O)N1CCCCC1 (centres undefined)	?	2%[11.6 µM]	/	0%	/	?
Cc1ccc(NC(=O)CN2C(=O)N/C(=C\c3ccco3)C2=O)cc1	/	/	/	5%	/	/
SMILES	Pf growth 48h	AMA1 RON2 block	CHX counter	SARS PLP yeast	Shiga inhibitor	Pf growth 96h
Cc1ccc(NC(=O)COC(=O)c2ccc(-n3cccn3)cc2)cc1C	14%	-10%	/	11%	/	6%
COc1ccc(CCN2CC(C(=O)NCCc3ccccc3)CC2=O)cc1OC (centres undefined)	94%	-4%	36*	0%	172*	?
Cc1cc(C(=O)CN2C(=O)NC3(CCCCC3)C2=O)c(C)n1Cc1ccco1	56%	-16%	41*	0%	89*	4%
CC1=C(C(=O)Nc2cccc(C(=O)NCc3ccc(F)cc3)c2)SCCO1	-2%	0%	-7	/	-7	?
COc1ccccc1C(=O)NNC(=O)c1ccccc1[N+](=O)[O-]	6%	31%	-1	-23%	-9	?
Cc1cccc(NC(=O)/C=C/c2ccc(Cl)cc2)n1	129%	-8%	35*	-26%	65*	?
CN1CCC(Oc2ccccc2Sc2ccccc2)CC1	?	-28%	-5	-10%	-6	13µM*
CCOC(=O)C1CCCCN1Cc1ccc(OC)c(OC)c1 (centres undefined)	12%	-55%	-2	1%	-32	17%
Cc1ccc(NC(=O)COc2coc(CN3c4ccccc4CC3C)cc2=O)c(C)c1 (centres undefined)	?	-29%	/	1%	/	?
Cc1cc(C)c2cc(CN(Cc3cccnc3)C(=O)c3ccc(F)cc3)c(Cl)nc2c1	1.5µM*	0%	-2	-3%	-13	?
CC(C)(Sc1cc(C(C)(C)C)c(O)c(C(C)(C)C)c1)Sc1cc(C(C)(C)C)c(O)c(C(C)(C)C)c1	7.2µM*	6%	-3	17%	-7	1µM*
CCN1CCc2c(C#N)c(NCc3ccccc3)nc(N(CC)CC)c2C1	2.6µM*	-28%	-4	-3%	-10	0.93µM*
COc1ccc(Br)c(C(=O)NCC2CCCCC2)c1	59%	-12%	19	5%	-9	27%
COc1ccc(NC(=O)CSc2nc3sc4c(c3c(=O)n2-c2ccc(OC)cc2)CCN(C)C4)cc1	?	-15%	11	-8%	34	?
O=C(Cc1ccccc1)NCC(=O)N1CCC1	21%	2%	-13	/	-5	20%
O=C(NCCN1CCOCC1)c1ccc(Cl)c(S(=O)(=O)N2CCCCC2)c1	-4%	-2%	-1	0%	6	?
Cc1ccc(NC(=O)NNS(=O)(=O)c2ccc(Br)cc2)cc1	2%	35%	-2	3%	13	36%
CC(=O)Nc1ccc2c(c1)CCCC2=O	52%	0%	16*	-1%	35	34%
C=CCNc1nc(N2CCOCC2)nc(N2CCOCC2)n1	-14%	-3%	6	10%	13	13µM*
COc1cccc(C2c3[nH]c4ccccc4c3CCN2Cc2ncc[nH]2)c1 (centres undefined)	?	38%	12	-1%	29	4%
CC(NC(=O)c1cccs1)c1n[nH]c(=S)n1C (centres undefined)	-8%	15%	-3	-2%	8	-1%
Cc1ccc(C)c(OCCn2cc(/C=C(\C#N)C(=O)NCc3ccco3)c3ccccc32)c1	9.3µM*	42%	-2	-1%	-8	0%

Source: PubChem
